Source: PMC5540273 (PLoS ONE, 2017)
Read-outs that look alike come from different tables or passages of the source.

Experiments:
STK16 = conditions: concentration: 1 μM, replicates: in singlicate; n = 1
STK33 = conditions: concentration: 1 μM, replicates: in singlicate; n = 1
STK35 = conditions: concentration: 1 μM, replicates: in singlicate; n = 1
STK36 = conditions: concentration: 1 μM, replicates: in singlicate; n = 1
STK39 = conditions: concentration: 1 μM, replicates: in singlicate; n = 1
SYK = conditions: concentration: 1 μM, replicates: in singlicate; n = 1
SgK110 = conditions: concentration: 1 μM, replicates: in singlicate; n = 1
TAK1 = tested on: T1, TAK1; conditions: concentration: 1 μM, replicates: in singlicate; n = 1
T1 construct: gene MAP3K7

TAOK1 = conditions: concentration: 1 μM, replicates: in singlicate; n = 1
TAOK2 = conditions: concentration: 1 μM, replicates: in singlicate; n = 1
TAOK3 = conditions: concentration: 1 μM, replicates: in singlicate; n = 1
TBK1 = conditions: concentration: 1 μM, replicates: in singlicate; n = 1
TEC = conditions: concentration: 1 μM, replicates: in singlicate; n = 1
TESK1 = conditions: concentration: 1 μM, replicates: in singlicate; n = 1
TGFBR1 = conditions: n = 1
TGFBR2 = conditions: concentration: 1 μM, replicates: in singlicate; n = 1
TIE1 = conditions: concentration: 1 μM, replicates: in singlicate; n = 1
TIE2 = tested on: T2, TIE2; conditions: concentration: 1 μM, replicates: in singlicate; n = 1
T2 construct: gene TEK

TLK1 = conditions: concentration: 1 μM, replicates: in singlicate; n = 1
TLK2 = conditions: concentration: 1 μM, replicates: in singlicate; n = 1
[1] = concentration: 1 μM, replicates: in singlicate
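Note: KINOMEscan kinase panel screen.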

Which “%Inh” value (STK16) does the source give for Cn1ccc2ncnc(Oc3ccc(NC(=O)Nc4ccccc4)cc3)c21 here?
The value was 9%.

What about the “%Inh” value (STK33) of the same compound?
The value was 17%.

What about the “%Inh” value (STK35) of the same compound?
Its value is 17%.

And the “%Inh” value (STK36)?
Its value is 0%.

What about the “%Inh” value (STK39) of the same compound?
Its value is 0%.

What about the “%Inh” value (SYK) of the same compound?
The value was 12%.

What about the “%Inh” value (SgK110) of the same compound?
Its value is 2%.

What about the “%Inh” value (TAK1) of the same compound?
Its value is 4%.

What about the “%Inh” value (TAOK1) of the same compound?
The value was 0%.

What about the “%Inh” value (TAOK2) of the same compound?
The value was 0%.

And the “%Inh” value (TAOK3)?
Its value is 0%.

And the “%Inh” value (TBK1)?
Its value is 30%.

What about the “%Inh” value (TEC) of the same compound?
The value was 0%.

What about the “%Inh” value (TESK1) of the same compound?
The value was 1%.

What about the “%Inh” value (TGFBR1; [1]) of the same compound?
The value was 0%.

And the “%Inh” value (TGFBR2)?
Its value is 0%.

What about the “%Inh” value (TIE1) of the same compound?
Its value is 0%.

And the “%Inh” value (TIE2)?
The value was 0%.

What about the “%Inh” value (TLK1) of the same compound?
Its value is 2%.

And the “%Inh” value (TLK2)?
The value was 0%.

Which “%Inh” value (STK16) does the source give for Cn1ccc2ncnc(Oc3cccc(C(=O)Nc4ccccc4)c3)c21 here?
The value was 0%.

What about the “%Inh” value (STK33) of the same compound?
Its value is 7%.

And the “%Inh” value (STK35)?
The value was 0%.

And the “%Inh” value (STK36)?
Its value is 0%.

What about the “%Inh” value (STK39) of the same compound?
Its value is 0%.

And the “%Inh” value (SYK)?
The value was 2%.

What about the “%Inh” value (SgK110) of the same compound?
Its value is 0%.

What about the “%Inh” value (TAK1) of the same compound?
The value was 13%.

And the “%Inh” value (TAOK1)?
The value was 0%.

And the “%Inh” value (TAOK2)?
Its value is 0%.

What about the “%Inh” value (TAOK3) of the same compound?
Its value is 0%.

And the “%Inh” value (TBK1)?
Its value is 0%.

What about the “%Inh” value (TEC) of the same compound?
Its value is 11%.

What about the “%Inh” value (TESK1) of the same compound?
The value was 0%.

What about the “%Inh” value (TGFBR1; [1]) of the same compound?
Its value is 8%.

And the “%Inh” value (TGFBR2)?
Its value is 0%.

And the “%Inh” value (TIE1)?
Its value is 0%.

What about the “%Inh” value (TIE2) of the same compound?
Its value is 0%.

And the “%Inh” value (TLK1)?
Its value is 5%.

And the “%Inh” value (TLK2)?
Its value is 7%.

What does the source list for COc1ccc(CNC(=O)NC2CCN(c3ccnc(Nc4cc(OC)c(OC)c(OC)c4)n3)C2)cc1 (stereo not shown) [GSK1379748]?
%Inh (STK16): 54%; %Inh (STK33): 0%; %Inh (STK35): 0%; %Inh (STK36): 0%; %Inh (STK39): 1%; %Inh (SYK): 21%; %Inh (SgK110): 0%; %Inh (TAK1): 0%; %Inh (TAOK1): 0%; %Inh (TAOK2): 0%; %Inh (TAOK3): 0%; %Inh (TBK1): 15%; %Inh (TEC): 0%; %Inh (TESK1): 2%; %Inh (TGFBR1; [1]): 0%; %Inh (TGFBR2): 0%; %Inh (TIE1): 20%; %Inh (TIE2): 0%; %Inh (TLK1): 9%; %Inh (TLK2): 0%

For Cc1csc(-c2nc(Nc3ccncc3)c3ccccc3n2)n1 [GW869640], which “%Inh” value (STK16) is on record?
The value was 17%.

What about the “%Inh” value (STK33) of the same compound?
Its value is 18%.

What about the “%Inh” value (STK35) of the same compound?
The value was 0%.

And the “%Inh” value (STK36)?
The value was 0%.

What about the “%Inh” value (STK39) of the same compound?
The value was 0%.

What about the “%Inh” value (SYK) of the same compound?
Its value is 2%.

What about the “%Inh” value (SgK110) of the same compound?
The value was 8%.

What about the “%Inh” value (TAK1) of the same compound?
The value was 25%.

And the “%Inh” value (TAOK1)?
The value was 36%.

And the “%Inh” value (TAOK2)?
Its value is 16%.

What about the “%Inh” value (TAOK3) of the same compound?
The value was 29%.

What about the “%Inh” value (TBK1) of the same compound?
Its value is 37%.

And the “%Inh” value (TEC)?
The value was 9%.

And the “%Inh” value (TESK1)?
The value was 13%.

What about the “%Inh” value (TGFBR2) of the same compound?
The value was 88%.

And the “%Inh” value (TIE1)?
Its value is 36%.

What about the “%Inh” value (TIE2) of the same compound?
The value was 21%.

What about the “%Inh” value (TLK1) of the same compound?
The value was 0%.

What about the “%Inh” value (TLK2) of the same compound?
Its value is 1%.

For O=C1NC(=O)C(N2CCc3ccccc32)=C1c1ccccc1Cl [SB-373598], which “%Inh” value (STK16) is on record?
Its value is 58%.

And the “%Inh” value (STK33)?
Its value is 9%.

What about the “%Inh” value (STK35) of the same compound?
Its value is 1%.

What about the “%Inh” value (STK36) of the same compound?
Its value is 22%.

What about the “%Inh” value (STK39) of the same compound?
Its value is 7%.

What about the “%Inh” value (SYK) of the same compound?
Its value is 48%.

What about the “%Inh” value (SgK110) of the same compound?
The value was 0%.

And the “%Inh” value (TAK1)?
The value was 7%.

What about the “%Inh” value (TAOK1) of the same compound?
The value was 15%.

And the “%Inh” value (TAOK2)?
Its value is 100%.

And the “%Inh” value (TAOK3)?
The value was 15%.

What about the “%Inh” value (TBK1) of the same compound?
The value was 19%.

What about the “%Inh” value (TEC) of the same compound?
The value was 0%.

What about the “%Inh” value (TESK1) of the same compound?
Its value is 27%.

What about the “%Inh” value (TGFBR1; [1]) of the same compound?
Its value is 9%.

And the “%Inh” value (TGFBR2)?
Its value is 10%.

And the “%Inh” value (TIE1)?
Its value is 13%.

What about the “%Inh” value (TIE2) of the same compound?
Its value is 6%.

What about the “%Inh” value (TLK1) of the same compound?
Its value is 8%.

What about the “%Inh” value (TLK2) of the same compound?
The value was 4%.

How did the “%Inh” value (STK16) turn out when COc1cccc(-c2cc(-c3c[nH]nc3-c3ccccn3)ccn2)c1 [GW680338] was run?
Its value is 8%.

And the “%Inh” value (STK33)?
Its value is 0%.

What about the “%Inh” value (STK35) of the same compound?
The value was 0%.

And the “%Inh” value (STK36)?
Its value is 25%.

What about the “%Inh” value (STK39) of the same compound?
The value was 13%.

What about the “%Inh” value (SYK) of the same compound?
Its value is 17%.

And the “%Inh” value (SgK110)?
The value was 17%.

What about the “%Inh” value (TAK1) of the same compound?
The value was 0%.

What about the “%Inh” value (TAOK1) of the same compound?
Its value is 0%.

What about the “%Inh” value (TAOK2) of the same compound?
The value was 0%.

What about the “%Inh” value (TAOK3) of the same compound?
The value was 0%.

What about the “%Inh” value (TBK1) of the same compound?
The value was 0%.

What about the “%Inh” value (TEC) of the same compound?
Its value is 0%.

And the “%Inh” value (TESK1)?
Its value is 15%.

What about the “%Inh” value (TGFBR1; 1 µM) of the same compound?
Its value is 54%.

And the “%Inh” value (TGFBR2)?
The value was 32%.

And the “%Inh” value (TIE1)?
Its value is 0%.

And the “%Inh” value (TIE2)?
Its value is 0%.

And the “%Inh” value (TLK1)?
Its value is 0%.

What about the “%Inh” value (TLK2) of the same compound?
Its value is 0%.

How did the “%Inh” value (STK16) turn out when Cc1cccc(-c2nc(-c3ccc(S(C)(=O)=O)cc3)sc2-c2ccnc(NCCc3ccccc3)c2)c1 was run?
Its value is 13%.

And the “%Inh” value (STK33)?
Its value is 0%.

What about the “%Inh” value (STK35) of the same compound?
The value was 9%.

And the “%Inh” value (STK36)?
Its value is 11%.

What about the “%Inh” value (STK39) of the same compound?
Its value is 1%.

And the “%Inh” value (SYK)?
The value was 0%.

And the “%Inh” value (SgK110)?
The value was 9%.

And the “%Inh” value (TAK1)?
Its value is 0%.

What about the “%Inh” value (TAOK1) of the same compound?
The value was 0%.

And the “%Inh” value (TAOK2)?
Its value is 12%.

What about the “%Inh” value (TAOK3) of the same compound?
The value was 0%.

And the “%Inh” value (TBK1)?
Its value is 24%.

What about the “%Inh” value (TEC) of the same compound?
Its value is 0%.

What about the “%Inh” value (TESK1) of the same compound?
The value was 11%.

And the “%Inh” value (TGFBR1; [1])?
Its value is 26%.

What about the “%Inh” value (TGFBR2) of the same compound?
Its value is 0%.

And the “%Inh” value (TIE1)?
Its value is 14%.

And the “%Inh” value (TIE2)?
Its value is 19%.

What about the “%Inh” value (TLK1) of the same compound?
Its value is 6%.

And the “%Inh” value (TLK2)?
The value was 4%.
